The values that follow come from PubChem BioAssay (NCATS).

Several values for one entry are separate records, joined by “and”; a condition that tells them apart may be missing. Equal values may be shown once. Records with an inconclusive call do not appear. A number with no mark means an inactive call. Activity calls are given as the source filed them. The call rests on the fitted dose curve; in most records, active means well fitted curve in the direction sought with a large enough effect; inconclusive means small, poorly fitted or top-dose-only effect, or another doubt; inactive means no such curve, though single readings can be large; an effect the other way counts as inactive or inconclusive.

The target of test [1] is Cellular tumor antigen p53 (Homo sapiens) (UniProt P04637). In words: Primary qHTS for small molecule compounds that upregulate eGFP-tagged delta133p53alpha (in N-terminal) cells. (AID 2060322). Further: nearly all actives have a fitted effect of over 75% in size. Further: potency means the concentration at half of the fitted maximal effect.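 On activation: series mostly up to about 56 µM; 0% = DMSO vehicle and 100% = reference activator.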 Particulars: NCI-H358 eGFP-delta133p53alpha fluorescence, 24 h; activation: stronger effect = higher value. The procedure, abridged:
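NCI-H358 cells pre-induced 24 h with 10 ng/ml doxycycline to express N-terminal eGFP-delta133p53alpha, then dosed 24 h at 37C without doxycycline; fixed, Hoechst-stained, GFP intensity by laser scanning cytometry, normalized to DMSO (0%) and 57.5 uM 5-azacytidine (100%).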
In general terms: qHTS replaces the single test concentration by a dilution series.

Test [2] concerns the target Aldehyde dehydrogenase, mitochondrial (Homo sapiens) (UniProt P05091). Nature of the test: qHTS for Inhibitors of the Aldehyde Dehydrogenase Family (ALDH2) Primary screen (AID 2061308).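 Further: plate controls were vehicle for no effect and reference inhibitor for full effect; nearly all actives have a fitted effect of over 55% in size.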
For test [3], the target named is Retinaldehyde dehydrogenase 3 (Homo sapiens) (UniProt P47895). In words: qHTS for Inhibitors of the Aldehyde Dehydrogenase Family (ALDH1A3) Primary screen (AID 2061315).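 Further: plate controls were DMSO vehicle for no effect and reference inhibitor for full effect.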
Test [4] can be described thus: BET inhibitor-based combinations targeting novel dependencies in MECOM-rearranged (r) AML: SET-2 cell line (AID 2202231). Further: nearly all actives have a fitted effect of over 35% in size. Further: potency means the concentration at half of the fitted maximal effect.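 On viability: plate controls were DMSO treated cells for no effect and wells without cells for full effect.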 Particulars: SET-2 AML cells viability, CellTiter-Glo luminescence, 48 h; viability: stronger effect = lower value, concentration not given here. The procedure, abridged: (§1)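 A 48 hr incubation preceded viability reading by CellTiter-Glo, with 15 min room-temperature development. Dose series had 11 points; normalization used DMSO and empty wells; AUC was computed and mean-centered per line as Z-AUC.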
For orientation: ATP-based viability assays read luminescence as a measure of living cells.

Test [5] can be described thus: BET inhibitor-based combinations targeting novel dependencies in MECOM-rearranged (r) AML: OCI-AML3 cell line (AID 2202232). Further: nearly all actives have a fitted effect of over 35% in size. Further: potency means the concentration at half of the fitted maximal effect. As to conditions: Potency: OCI-AML3 viability. In outline:
as §1

Test [6] is described as follows: BET inhibitor-based combinations targeting novel dependencies in MECOM-rearranged (r) AML: MV-4-11 cell line (AID 2202233). Further: nearly all actives have a fitted effect of over 45% in size. Further: potency means the concentration at half of the fitted maximal effect. The procedure, abridged: (§2)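 Each compound is tested in an 11-point concentration series against 500 seeded cells/well for 48 hr. The luminescent viability signal is normalized to DMSO and blank wells, then reduced to AUC and a cell-line-centred Z-AUC.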

Test [7] is described as follows: BET inhibitor-based combinations targeting novel dependencies in MECOM-rearranged (r) AML: HNT-34 cell line (AID 2202234). Further: nearly all actives have a fitted effect of over 35% in size. Further: potency means the concentration at half of the fitted maximal effect. In outline: as §2
A short description of test [8]: BET inhibitor-based combinations targeting novel dependencies in MECOM-rearranged (r) AML: UCSD-AML1 cell line (AID 2202235). Further: nearly all actives have a fitted effect of over 40% in size. Further: potency means the concentration at half of the fitted maximal effect. The procedure, abridged:
as §2

Test [9] is described as follows: BET inhibitor-based combinations targeting novel dependencies in MECOM-rearranged (r) AML: AML-191 cell line (AID 2202236; further: nearly all actives have a fitted effect of over 35% in size; further: potency means the concentration at half of the fitted maximal effect). The procedure, abridged:
as §1

A short description of test [10]: BET inhibitor-based combinations targeting novel dependencies in MECOM-rearranged (r) AML: AML-194 cell line (AID 2202237; further: nearly all actives have a fitted effect of over 40% in size; further: potency means the concentration at half of the fitted maximal effect). In outline:
as §1

Sequence of Cellular tumor antigen p53 (Homo sapiens) (P04637 whole entry, looked up): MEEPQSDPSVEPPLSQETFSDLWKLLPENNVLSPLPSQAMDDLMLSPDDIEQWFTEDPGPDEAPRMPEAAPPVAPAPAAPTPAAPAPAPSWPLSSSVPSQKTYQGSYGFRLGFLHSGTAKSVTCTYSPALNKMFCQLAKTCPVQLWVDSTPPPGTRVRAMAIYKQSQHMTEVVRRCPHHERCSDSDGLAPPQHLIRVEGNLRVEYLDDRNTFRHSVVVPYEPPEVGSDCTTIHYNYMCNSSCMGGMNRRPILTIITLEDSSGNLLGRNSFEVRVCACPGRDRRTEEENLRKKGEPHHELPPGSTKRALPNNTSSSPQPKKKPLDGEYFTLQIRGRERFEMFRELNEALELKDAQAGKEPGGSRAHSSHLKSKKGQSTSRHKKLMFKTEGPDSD

In the case of `Cc1nc([C@](C)(O)CO)sc1-c1cnc(N)c(O[C@H](C)c2cc(F)ccc2-n2nccn2)c1`, the activation in test [1] is -10.7%. Further, the Potency entry in [2] and in test [3] was “inactive” throughout. Also, the Potency was 10.5 µM (active) in test [4]; 0.742 µM (active) in [5]; 6.61 µM (active) in [6]; 11.8 µM (active) in test [7]; 1.32 µM (active) in [8]; 0.833 µM (active) in test [9]. Further, the Potency in test [10] is 1.18 µM (active).

As to `Cc1ccccc1C(C(=O)NC1CCCCC1)N(C(=O)CNc1ccc(C#N)cc1)c1cccc(F)c1` (stereo not drawn), the activation in test [1] was 17.1% and 3.57%. The Potency result in test [2], in test [3], in test [5], in [6], in [7] and in test [8] was “inactive” each time. Also, the Potency entry in test [9] and in [10] was “inactive” in each case. In addition, the viability in test [4] was 109%.

As for `Cc1ccccc1-n1c(Cn2nc(-c3cccc(O)c3)c3c(N)ncnc32)nc2cccc(C)c2c1=O`, in test [1], the activation was 21.6% and 16.7%. Moreover, the Potency entry in [2], in [3] and in test [10] was “inactive” each time. Also, the viability in [4] is 105%. In addition, the figures for the Potency in test [5], in test [6] and in test [7] were 1.86 µM (active), 0.296 µM (active) and 14.8 µM (active), respectively.

As to `c1cc(N[C@@H]2CCNC2)nc(-c2cnc3ccc(-c4cn[nH]c4)cn23)c1`, the Potency in test [1] was 34.3 µM (active); in [5], 8.33 µM (active); in test [6], 0.0132 µM (active); in test [7], 4.17 µM (active); in [10] it was 18.6 µM (active). Moreover, the Potency result in [2] and in test [3] was “inactive” in each case. For the same molecule, the viability in [4] is 88.2%.

Turning to `Cn1c2cc(S(C)=O)sc2c2cnn(Cc3cccc(N)c3)c(=O)c21` (stereo not drawn), the activation in test [1] was 15.5%. Moreover, the Potency result in [2], in [3], in test [5], in test [6], in test [7] and in [8] was “inactive” in each case. The Potency result in test [9] and in [10] was “inactive” each time. The viability in [4] was 104%.

For the molecule `CC1(C)[C@@H](O)CC[C@]2(C)[C@H]3C(=O)C=C4[C@@H]5C[C@@](C)(C(=O)O)CC[C@]5(C)CC[C@@]4(C)[C@]3(C)CC[C@@H]12`, the activation in [1] is 29.7%. The Potency entry in test [2], in test [3], in test [5], in test [6], in [7] and in [8] was “inactive” each time. In test [10], the Potency entry was “inactive”. In addition, the viability in test [4] was 112%.

For the molecule `Cc1ccc(C(=O)Nc2ccc(Oc3cc4cnn(C)c4cc3-c3cn[nH]c3)c(F)c2)c(=O)n1-c1ccc(F)cc1`, the Potency was 15.1 µM (active) in test [1]; 11.8 µM (active) in [4]; 5.25 µM (active) in test [5]; 0.0053 µM (active) in test [6]; 5.25 µM (active) in test [8]; 6.61 µM (active) in test [9]. Besides, the Potency entry in test [2] and in [3] was “inactive” in each case.

Turning to `COc1cc2c(Nc3ccc(NC(=O)c4ccccc4)cc3)ncnc2cc1OCCCN1CCOCC1`, the activation in test [1] is 32.6%. The Potency result in test [2] and in test [3] was “inactive” throughout. The Potency in test [4] is 26.3 µM (active); in test [5] it was 18.6 µM (active); in test [6] it was 1.66 µM (active); in test [7], 1.32 µM (active); in [9], 20.9 µM (active); in test [10], 23.5 µM (active).

For the molecule `CCN(c1cc(C#CCN2CCOCC2)cc(C(=O)NCc2c(C)cc(C)[nH]c2=O)c1C)C1CCC(N(C)CCOC)CC1` (stereo not drawn), the activation in test [1] is -11.7%. For the same molecule, the Potency result in test [2], in test [3], in test [5], in test [6], in [7] and in test [8] was “inactive” throughout. Moreover, the Potency entry in test [9] and in [10] was “inactive” throughout. Moreover, the viability in test [4] is 113%.

In the case of `CNc1nccc(-c2cccnc2Oc2cc(C(=O)Nc3cccc(C(F)(F)F)c3)ccc2C)n1`, in test [1], the activation was -0.576%. In addition, the Potency result in [2] and in test [3] was “inactive” each time. Besides, the Potency was 16.6 µM (active) in [4]; 2.35 µM (active) in [5]; 2.95 µM (active) in test [6]; 6.61 µM (active) in test [8]; 6.61 µM (active) in test [9]; 6.61 µM (active) in [10].

`O=C(Nc1ccccc1-c1cn2c(CN3CCNCC3)csc2n1)c1cnc2ccccc2n1`: the activation in test [1] was -29.5%. The Potency entry in test [2] and in [3] was “inactive” each time. Besides, the Potency in [4] was 8.33 µM (active); in test [5] it was 20.9 µM (active); in test [6] it was 5.25 µM (active); in test [7], 20.9 µM (active); in [8], 8.33 µM (active); in [9] it was 7.42 µM (active). Further, the Potency in test [10] was 8.33 µM (active).

On to `COc1cc2ncnc(Nc3ccc(F)c(Cl)c3)c2cc1NC(=O)/C=C/CN1CCCCC1`, for which the Potency in [1] was 9.53 µM (active); in test [4] it was 8.33 µM (active); in test [5] it was 5.9 µM (active); in [6] it was 2.95 µM (active); in [7], 3.72 µM (active); in [8], 8.33 µM (active). The Potency in test [9] is 7.42 µM (active); in [10], 8.33 µM (active). The Potency entry in [2] and in test [3] was “inactive” in each case.

Consider `C1Cc2[nH]nc(-c3nn[nH]n3)c2C1`, for which the activation in test [1] was 0.623% and -10.5%. Besides, the Potency result in [2], in test [3], in test [5], in test [6], in test [7] and in test [8] was “inactive” throughout. Further, the Potency result in test [9] and in [10] was “inactive” throughout. Further, in test [4], the viability was 120%.

As for `CC[C@]12C=CCN3CC[C@@]4(c5cc([C@@]6(C(=O)OC)C[C@H]7C[C@@H](C(C)(F)F)CN(Cc8c6[nH]c6ccccc86)C7)c(OC)cc5N(C)[C@H]4[C@@](O)(C(=O)OC)[C@@H]1OC(C)=O)[C@@H]32`, the Potency is 0.199 µM (active) in test [1]; 0.783 µM (active) in [4]; 0.124 µM (active) in test [5]; 0.197 µM (active) in test [6]; 0.139 µM (active) in [8]; 0.0698 µM (active) in test [9]. For the same molecule, in test [10], the Potency is 0.139 µM (active). In addition, the Potency entry in test [2] and in test [3] was “inactive” each time.

As for `c1ccc2c(Oc3nc(Nc4ccc(N5CCOCC5)cc4)c4ncn(C5CCCCC5)c4n3)cccc2c1`, in test [1], the activation is 9.2% and -7.64%. The Potency result in test [2], in test [3], in test [5], in test [8] and in [9] was “inactive” in each case. The viability in test [4] is 101%. Moreover, the Potency in test [6] was 7.42 µM (active).

The term viability denotes a read-out of living cells in per cent, often relative to untreated cells.
